Measurements as given in the supplement of paper PMC11732987, “Enantioselective OTUD7B fragment discovery through chemoproteomics screening and high-throughput optimisation” (Communications Chemistry, 2025).

Columns and labels:
Test in all cases: log2 ratio of Biotin-Ahx-Ub-VS probe labelling (fragment/DMSO); higher = less target engagement (more negative = stronger competition), active = hit call of the paper (q ≤ 0.05, log2 ratio ≤ -1)
Settings in all cases: compound concentration: 200 uM; treatment time: 3 h
USP42 = target: T1, USP42 (UniProt Q9H9J4)
T1 sequence (whole entry): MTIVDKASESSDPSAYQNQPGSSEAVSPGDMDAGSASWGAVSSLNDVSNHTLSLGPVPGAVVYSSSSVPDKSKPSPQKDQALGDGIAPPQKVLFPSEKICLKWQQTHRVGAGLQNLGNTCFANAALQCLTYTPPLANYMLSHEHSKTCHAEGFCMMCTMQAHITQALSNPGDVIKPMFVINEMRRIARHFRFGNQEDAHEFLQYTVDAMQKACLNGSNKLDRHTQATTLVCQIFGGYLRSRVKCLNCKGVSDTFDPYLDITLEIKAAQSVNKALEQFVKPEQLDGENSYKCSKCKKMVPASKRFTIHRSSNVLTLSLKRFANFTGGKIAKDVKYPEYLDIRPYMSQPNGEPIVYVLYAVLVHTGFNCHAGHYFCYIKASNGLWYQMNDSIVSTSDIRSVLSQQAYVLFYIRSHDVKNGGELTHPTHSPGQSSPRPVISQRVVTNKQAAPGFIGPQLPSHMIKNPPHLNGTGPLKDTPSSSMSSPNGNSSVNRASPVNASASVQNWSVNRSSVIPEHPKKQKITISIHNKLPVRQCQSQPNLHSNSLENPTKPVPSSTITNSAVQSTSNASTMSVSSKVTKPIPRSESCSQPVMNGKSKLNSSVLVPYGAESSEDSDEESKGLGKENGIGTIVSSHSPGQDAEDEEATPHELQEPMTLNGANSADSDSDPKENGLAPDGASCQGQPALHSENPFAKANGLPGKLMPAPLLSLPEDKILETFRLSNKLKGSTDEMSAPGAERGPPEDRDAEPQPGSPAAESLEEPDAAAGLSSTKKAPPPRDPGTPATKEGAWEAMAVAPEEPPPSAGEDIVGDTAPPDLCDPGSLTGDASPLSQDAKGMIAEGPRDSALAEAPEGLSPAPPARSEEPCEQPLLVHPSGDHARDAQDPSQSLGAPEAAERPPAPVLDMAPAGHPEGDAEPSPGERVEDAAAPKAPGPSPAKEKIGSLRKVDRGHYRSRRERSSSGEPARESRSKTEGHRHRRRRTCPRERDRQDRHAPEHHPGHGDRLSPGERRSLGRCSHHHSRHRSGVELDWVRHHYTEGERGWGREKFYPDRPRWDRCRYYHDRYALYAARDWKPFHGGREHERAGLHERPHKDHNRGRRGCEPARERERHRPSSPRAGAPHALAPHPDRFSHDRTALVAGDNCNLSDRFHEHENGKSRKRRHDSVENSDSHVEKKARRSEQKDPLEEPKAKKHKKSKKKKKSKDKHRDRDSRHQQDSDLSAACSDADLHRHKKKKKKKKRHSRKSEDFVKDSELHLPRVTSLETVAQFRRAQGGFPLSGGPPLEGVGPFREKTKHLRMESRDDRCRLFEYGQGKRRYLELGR
Method in brief: (§1)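 Labelled DUBs from HEK293T lysate were NeutrAvidin-enriched, digested with LysC and trypsin, and run by diaPASEF LC-MS/MS. Before that, each 495 µg sample in Tris/CHAPS/IGEPAL buffer with protease inhibitors was treated in triplicate with fragment at 200 µM or vehicle for 3 h, then with Biotin-Ahx-Ub-VS at 0.5 µM final for 1 h. Values are average log2 ratios of fragment over vehicle by unpaired t-test, based on global-median-normalised Spectronaut label-free quantities from proteins with ≥2 unique peptides.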

USP46 = USP46 (UniProt P62068)
Sequence of USP46 (P62068 whole entry): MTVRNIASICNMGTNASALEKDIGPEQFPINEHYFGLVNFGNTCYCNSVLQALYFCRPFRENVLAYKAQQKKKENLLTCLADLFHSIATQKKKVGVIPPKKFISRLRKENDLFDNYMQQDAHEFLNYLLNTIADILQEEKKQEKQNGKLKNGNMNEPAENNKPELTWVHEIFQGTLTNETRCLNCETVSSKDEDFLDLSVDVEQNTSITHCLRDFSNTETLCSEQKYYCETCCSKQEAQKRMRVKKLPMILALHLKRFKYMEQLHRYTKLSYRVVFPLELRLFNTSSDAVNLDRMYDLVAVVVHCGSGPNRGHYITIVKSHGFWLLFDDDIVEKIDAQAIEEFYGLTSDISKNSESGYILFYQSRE
Method in brief: as §1

USP47 = target: T2, USP47 (UniProt Q96K76)
T2 sequence (whole entry): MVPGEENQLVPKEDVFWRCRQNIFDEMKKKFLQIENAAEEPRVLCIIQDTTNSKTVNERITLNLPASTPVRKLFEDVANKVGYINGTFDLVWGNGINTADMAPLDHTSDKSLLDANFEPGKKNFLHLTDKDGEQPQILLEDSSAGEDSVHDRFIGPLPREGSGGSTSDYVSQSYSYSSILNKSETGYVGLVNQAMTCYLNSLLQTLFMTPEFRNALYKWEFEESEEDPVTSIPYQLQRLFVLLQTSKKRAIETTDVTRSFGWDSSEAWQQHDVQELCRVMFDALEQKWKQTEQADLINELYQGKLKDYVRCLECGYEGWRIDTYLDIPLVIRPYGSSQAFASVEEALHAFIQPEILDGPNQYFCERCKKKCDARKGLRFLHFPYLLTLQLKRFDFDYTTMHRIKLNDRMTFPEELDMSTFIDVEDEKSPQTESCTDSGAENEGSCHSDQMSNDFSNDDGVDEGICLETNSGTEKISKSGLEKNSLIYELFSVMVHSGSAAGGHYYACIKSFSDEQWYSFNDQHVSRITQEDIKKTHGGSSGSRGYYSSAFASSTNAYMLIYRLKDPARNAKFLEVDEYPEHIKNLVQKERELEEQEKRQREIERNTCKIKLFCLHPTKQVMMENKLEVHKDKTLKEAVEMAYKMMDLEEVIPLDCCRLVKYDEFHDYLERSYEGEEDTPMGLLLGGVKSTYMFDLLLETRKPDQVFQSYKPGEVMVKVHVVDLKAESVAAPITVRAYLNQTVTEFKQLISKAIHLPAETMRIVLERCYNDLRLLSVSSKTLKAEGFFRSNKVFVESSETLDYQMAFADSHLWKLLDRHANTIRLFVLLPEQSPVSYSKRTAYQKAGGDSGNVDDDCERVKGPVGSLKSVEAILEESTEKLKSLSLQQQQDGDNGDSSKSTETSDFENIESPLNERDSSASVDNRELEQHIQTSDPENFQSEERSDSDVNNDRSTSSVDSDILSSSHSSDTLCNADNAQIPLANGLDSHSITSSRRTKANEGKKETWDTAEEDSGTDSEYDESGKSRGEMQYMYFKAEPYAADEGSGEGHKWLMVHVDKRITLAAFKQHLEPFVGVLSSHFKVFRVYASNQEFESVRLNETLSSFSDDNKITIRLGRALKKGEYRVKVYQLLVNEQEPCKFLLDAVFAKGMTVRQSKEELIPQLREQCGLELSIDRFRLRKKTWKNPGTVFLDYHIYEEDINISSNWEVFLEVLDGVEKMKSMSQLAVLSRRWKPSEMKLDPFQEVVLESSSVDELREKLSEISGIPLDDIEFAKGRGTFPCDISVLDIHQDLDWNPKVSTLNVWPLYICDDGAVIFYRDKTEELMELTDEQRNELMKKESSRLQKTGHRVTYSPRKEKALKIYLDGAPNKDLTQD
Method in brief: as §1

USP48 = target: T3, USP48 (UniProt Q86UV5)
T3 sequence (whole entry): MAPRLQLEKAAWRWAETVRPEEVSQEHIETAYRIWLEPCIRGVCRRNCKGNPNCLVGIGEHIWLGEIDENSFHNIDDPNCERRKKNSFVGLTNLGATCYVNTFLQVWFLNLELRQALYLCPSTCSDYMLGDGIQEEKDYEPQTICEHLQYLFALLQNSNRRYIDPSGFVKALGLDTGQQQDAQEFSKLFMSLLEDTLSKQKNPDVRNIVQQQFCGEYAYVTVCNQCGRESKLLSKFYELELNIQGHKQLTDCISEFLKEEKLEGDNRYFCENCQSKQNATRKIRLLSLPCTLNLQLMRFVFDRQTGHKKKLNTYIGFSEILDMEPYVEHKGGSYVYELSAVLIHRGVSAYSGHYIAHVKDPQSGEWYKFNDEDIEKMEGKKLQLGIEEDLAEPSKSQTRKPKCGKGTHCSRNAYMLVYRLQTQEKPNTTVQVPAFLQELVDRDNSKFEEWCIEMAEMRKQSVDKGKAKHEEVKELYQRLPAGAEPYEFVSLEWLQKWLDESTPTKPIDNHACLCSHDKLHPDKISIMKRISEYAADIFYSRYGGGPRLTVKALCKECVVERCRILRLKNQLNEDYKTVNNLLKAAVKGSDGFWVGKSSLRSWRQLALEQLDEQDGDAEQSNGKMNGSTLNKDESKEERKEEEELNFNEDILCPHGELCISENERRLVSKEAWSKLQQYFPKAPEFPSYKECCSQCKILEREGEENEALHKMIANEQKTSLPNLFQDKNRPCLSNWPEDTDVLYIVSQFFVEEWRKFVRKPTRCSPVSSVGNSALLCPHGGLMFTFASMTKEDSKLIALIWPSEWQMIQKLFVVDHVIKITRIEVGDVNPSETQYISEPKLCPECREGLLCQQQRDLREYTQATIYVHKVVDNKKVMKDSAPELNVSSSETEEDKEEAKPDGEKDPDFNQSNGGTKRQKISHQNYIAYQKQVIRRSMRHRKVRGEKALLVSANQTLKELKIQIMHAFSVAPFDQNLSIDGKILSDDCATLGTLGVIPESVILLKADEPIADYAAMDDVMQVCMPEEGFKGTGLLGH
Method in brief: as §1

USP5 = target: T4, USP5 (UniProt P45974)
T4 sequence (whole entry): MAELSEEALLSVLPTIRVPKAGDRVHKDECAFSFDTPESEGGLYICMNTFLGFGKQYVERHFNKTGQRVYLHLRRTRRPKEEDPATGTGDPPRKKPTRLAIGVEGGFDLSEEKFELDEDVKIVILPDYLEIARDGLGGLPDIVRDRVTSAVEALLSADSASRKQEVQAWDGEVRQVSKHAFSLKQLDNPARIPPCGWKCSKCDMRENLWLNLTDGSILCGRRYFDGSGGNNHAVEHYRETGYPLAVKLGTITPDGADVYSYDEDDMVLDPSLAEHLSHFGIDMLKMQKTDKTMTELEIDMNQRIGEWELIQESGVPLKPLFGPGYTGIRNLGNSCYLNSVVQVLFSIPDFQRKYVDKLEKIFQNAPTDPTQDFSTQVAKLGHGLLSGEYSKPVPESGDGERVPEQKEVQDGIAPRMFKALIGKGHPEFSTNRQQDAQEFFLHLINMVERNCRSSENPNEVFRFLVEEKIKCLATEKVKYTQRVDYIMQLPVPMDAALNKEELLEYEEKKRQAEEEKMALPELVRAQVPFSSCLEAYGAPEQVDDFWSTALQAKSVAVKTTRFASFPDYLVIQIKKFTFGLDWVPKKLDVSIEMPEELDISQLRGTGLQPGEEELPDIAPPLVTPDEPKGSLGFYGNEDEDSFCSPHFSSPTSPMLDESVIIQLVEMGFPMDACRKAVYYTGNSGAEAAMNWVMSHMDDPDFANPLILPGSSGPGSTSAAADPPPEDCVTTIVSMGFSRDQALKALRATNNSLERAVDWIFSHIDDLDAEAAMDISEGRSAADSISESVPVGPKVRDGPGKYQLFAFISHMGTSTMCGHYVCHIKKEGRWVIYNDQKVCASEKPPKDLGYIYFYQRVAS
Method in brief: as §1

USP54 = USP54 (UniProt Q70EL1)
Sequence of USP54 (Q70EL1 whole entry): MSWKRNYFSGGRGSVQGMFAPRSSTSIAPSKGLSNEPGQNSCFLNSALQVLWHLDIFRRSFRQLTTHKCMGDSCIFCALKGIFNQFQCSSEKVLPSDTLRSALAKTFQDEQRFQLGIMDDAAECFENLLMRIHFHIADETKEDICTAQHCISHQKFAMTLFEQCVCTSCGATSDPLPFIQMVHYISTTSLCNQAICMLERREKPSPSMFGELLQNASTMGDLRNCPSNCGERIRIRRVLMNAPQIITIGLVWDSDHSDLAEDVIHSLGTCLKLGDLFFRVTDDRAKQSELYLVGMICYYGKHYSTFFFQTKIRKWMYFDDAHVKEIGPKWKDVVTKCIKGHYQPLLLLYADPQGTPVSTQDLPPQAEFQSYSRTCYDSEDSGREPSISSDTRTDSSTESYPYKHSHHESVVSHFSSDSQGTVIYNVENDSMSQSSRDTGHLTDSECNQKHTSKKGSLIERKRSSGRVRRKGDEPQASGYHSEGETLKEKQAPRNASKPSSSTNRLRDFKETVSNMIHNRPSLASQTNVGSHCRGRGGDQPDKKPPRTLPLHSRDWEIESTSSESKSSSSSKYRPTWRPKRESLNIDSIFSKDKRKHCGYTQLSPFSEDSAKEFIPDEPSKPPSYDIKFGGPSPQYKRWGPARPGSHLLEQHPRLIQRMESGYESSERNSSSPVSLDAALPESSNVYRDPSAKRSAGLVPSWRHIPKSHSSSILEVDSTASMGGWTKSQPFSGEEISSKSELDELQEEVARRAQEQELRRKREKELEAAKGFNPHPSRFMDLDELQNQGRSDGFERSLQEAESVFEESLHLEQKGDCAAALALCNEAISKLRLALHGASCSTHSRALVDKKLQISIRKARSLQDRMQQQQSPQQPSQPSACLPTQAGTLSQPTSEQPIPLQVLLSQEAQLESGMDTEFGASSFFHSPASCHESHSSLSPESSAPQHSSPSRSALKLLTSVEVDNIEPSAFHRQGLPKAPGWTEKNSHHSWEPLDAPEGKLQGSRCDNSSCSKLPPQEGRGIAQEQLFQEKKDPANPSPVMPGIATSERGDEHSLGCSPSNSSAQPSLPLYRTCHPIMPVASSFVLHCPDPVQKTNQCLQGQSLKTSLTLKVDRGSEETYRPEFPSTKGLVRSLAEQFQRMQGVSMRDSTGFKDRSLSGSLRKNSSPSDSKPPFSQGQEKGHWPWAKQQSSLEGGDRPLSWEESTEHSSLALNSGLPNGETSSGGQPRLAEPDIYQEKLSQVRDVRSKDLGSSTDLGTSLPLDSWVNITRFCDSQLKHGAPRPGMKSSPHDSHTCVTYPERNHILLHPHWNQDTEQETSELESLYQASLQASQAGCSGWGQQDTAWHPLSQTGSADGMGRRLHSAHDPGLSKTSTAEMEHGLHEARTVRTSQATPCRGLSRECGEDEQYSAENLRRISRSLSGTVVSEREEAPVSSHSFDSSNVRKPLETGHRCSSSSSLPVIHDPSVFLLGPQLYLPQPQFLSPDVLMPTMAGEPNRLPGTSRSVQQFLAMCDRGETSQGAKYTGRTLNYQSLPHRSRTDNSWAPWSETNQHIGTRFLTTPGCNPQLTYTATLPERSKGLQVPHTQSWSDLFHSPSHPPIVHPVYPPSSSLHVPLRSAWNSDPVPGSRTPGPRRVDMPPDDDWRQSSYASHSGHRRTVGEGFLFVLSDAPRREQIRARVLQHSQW
Method in brief: as §1

USP7 = USP7 (UniProt Q93009)
Method in brief: as §1

USP8 = target: T5, USP8 (UniProt P40818)
T5 sequence (whole entry): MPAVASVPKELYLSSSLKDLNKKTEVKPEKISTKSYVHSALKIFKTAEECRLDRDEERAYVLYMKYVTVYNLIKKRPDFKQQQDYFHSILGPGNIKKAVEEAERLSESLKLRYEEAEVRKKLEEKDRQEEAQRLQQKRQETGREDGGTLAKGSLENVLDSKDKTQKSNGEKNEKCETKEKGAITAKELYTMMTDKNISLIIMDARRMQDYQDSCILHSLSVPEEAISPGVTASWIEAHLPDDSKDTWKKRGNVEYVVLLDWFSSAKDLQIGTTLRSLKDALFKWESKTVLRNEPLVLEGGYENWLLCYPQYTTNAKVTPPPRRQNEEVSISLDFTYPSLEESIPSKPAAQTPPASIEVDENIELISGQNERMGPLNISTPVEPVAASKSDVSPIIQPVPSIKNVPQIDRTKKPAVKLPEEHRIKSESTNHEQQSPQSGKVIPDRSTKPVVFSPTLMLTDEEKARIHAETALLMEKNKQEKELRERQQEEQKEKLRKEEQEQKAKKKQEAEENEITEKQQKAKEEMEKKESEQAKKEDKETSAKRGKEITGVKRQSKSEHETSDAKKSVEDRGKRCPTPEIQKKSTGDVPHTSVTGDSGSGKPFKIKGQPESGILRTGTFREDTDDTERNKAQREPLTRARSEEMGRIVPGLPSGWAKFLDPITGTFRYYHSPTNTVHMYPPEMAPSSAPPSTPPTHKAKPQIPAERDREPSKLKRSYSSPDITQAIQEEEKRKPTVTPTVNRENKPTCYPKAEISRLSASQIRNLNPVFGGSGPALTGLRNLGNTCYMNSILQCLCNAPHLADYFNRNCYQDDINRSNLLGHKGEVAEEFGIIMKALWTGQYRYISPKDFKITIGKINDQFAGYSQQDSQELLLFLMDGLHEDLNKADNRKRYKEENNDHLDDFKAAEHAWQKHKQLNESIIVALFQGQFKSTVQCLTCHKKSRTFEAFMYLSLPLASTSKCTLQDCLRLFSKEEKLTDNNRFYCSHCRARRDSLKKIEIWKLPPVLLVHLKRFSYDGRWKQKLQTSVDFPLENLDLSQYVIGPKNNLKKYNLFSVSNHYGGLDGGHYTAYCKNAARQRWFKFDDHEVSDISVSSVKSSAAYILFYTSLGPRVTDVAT
Method in brief: as §1

USP9X = USP9X (UniProt Q93008)
Sequence of USP9X (Q93008 whole entry): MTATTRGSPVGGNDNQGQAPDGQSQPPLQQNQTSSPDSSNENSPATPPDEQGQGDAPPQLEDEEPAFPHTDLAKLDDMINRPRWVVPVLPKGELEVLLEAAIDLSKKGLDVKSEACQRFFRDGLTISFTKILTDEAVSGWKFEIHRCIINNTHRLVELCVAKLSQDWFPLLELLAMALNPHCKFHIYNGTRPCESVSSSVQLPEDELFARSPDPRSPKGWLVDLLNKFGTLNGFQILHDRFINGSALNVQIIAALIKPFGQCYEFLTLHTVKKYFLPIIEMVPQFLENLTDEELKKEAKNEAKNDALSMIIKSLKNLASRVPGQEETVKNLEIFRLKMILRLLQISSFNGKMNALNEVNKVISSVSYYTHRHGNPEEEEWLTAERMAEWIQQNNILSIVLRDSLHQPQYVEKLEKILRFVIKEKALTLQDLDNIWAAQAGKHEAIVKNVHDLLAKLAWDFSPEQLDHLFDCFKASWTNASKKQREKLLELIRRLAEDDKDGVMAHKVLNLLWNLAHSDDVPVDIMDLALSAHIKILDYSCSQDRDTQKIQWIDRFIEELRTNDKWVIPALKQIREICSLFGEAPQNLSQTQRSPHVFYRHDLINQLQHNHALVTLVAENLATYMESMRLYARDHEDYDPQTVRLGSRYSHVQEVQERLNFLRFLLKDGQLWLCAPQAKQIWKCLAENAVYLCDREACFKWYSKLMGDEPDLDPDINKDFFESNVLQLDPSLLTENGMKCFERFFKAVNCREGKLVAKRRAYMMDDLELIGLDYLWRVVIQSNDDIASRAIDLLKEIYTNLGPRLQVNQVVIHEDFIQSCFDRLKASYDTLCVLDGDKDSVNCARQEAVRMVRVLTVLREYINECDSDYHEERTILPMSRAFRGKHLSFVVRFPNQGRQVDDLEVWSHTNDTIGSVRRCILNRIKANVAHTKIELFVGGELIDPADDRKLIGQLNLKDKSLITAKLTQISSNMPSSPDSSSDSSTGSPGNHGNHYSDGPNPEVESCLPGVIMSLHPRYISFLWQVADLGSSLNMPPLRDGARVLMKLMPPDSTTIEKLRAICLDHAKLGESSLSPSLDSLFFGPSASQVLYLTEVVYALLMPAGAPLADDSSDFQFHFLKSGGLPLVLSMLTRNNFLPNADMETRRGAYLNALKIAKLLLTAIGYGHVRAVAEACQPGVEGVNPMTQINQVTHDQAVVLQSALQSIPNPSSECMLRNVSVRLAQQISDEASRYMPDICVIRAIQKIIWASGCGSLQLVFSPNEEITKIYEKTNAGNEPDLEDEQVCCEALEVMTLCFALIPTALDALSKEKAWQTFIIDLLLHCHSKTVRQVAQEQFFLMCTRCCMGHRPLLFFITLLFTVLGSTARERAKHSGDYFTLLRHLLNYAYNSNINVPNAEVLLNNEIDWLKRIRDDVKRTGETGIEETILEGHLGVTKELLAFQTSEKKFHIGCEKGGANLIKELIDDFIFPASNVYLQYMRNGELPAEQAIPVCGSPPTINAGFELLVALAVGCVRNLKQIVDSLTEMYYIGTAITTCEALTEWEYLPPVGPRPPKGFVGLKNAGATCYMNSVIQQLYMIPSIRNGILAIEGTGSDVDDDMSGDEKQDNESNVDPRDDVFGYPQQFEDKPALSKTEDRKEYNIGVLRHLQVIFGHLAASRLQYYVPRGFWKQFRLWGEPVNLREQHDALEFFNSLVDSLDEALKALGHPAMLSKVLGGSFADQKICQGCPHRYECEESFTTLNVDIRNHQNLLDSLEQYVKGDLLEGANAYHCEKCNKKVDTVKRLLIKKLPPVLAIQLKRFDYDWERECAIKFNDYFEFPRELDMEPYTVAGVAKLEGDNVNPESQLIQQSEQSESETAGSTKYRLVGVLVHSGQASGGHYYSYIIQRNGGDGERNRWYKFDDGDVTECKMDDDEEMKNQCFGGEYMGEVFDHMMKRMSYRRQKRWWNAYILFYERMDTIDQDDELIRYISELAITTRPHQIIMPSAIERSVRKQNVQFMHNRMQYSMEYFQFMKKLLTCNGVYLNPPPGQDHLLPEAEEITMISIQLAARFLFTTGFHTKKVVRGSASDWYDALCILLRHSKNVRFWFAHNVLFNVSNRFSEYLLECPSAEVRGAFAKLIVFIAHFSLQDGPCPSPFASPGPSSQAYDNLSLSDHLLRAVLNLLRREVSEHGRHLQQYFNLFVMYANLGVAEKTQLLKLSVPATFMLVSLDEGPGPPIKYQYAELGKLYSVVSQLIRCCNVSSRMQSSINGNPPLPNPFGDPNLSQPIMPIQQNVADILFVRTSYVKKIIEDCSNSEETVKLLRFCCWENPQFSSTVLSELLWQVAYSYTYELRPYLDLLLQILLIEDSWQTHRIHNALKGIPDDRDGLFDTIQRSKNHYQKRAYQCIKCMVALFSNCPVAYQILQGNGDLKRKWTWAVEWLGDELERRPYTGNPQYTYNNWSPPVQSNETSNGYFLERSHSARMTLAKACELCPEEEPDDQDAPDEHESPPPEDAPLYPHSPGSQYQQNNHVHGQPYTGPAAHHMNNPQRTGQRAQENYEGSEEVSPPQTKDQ
Method in brief: as §1

UniProt O00487 = target: UniProt O00487
Sequence of UniProt O00487 (O00487 whole entry): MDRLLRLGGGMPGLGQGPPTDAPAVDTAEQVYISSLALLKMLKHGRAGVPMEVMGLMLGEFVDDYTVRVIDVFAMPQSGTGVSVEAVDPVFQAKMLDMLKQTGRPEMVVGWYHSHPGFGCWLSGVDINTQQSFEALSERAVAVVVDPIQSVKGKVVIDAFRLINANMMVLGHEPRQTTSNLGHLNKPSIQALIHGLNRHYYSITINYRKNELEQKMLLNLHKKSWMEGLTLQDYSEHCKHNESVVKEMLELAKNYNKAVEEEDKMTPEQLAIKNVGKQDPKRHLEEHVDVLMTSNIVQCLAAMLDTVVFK
Method in brief: as §1

Measured: log2 ratio of Biotin-Ahx-Ub-VS probe labelling

O=C(CN1CCN(C(=O)CCl)CC1)Nc1cccc(F)c1
inactive: USP42 -0.241 | USP46 -0.173 | USP47 -0.178 | USP48 -0.419 | USP5 0.215 | USP54 0.835 | USP7 -0.436 | USP8 -0.23 | USP9X -0.429 | UniProt O00487 0.0211
